Results as given in PubChem BioAssay AID777 (Sanford-Burnham Center for Chemical Genomics, 2007).
Among all 96,000 compounds or so, about 19,000 (20%) were called active.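 The calls were made as follows: active = blocking of liver enzyme CYP2C9 beyond about 50% at 5 µM (limit read from the data); inactive = the rest.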 A selection follows.

target: Cytochrome P450 2C9 (Homo sapiens) (UniProt P11712); experiment: blockers of cytochrome P450 2C9 activity – biochemical, luminescence, ADME assay, primary screen (AID 777); conditions: CYP2C9 Supersomes, luciferin-H conversion, at 5 µM, stronger effect = higher value
Sequence (P11712 whole entry, looked up): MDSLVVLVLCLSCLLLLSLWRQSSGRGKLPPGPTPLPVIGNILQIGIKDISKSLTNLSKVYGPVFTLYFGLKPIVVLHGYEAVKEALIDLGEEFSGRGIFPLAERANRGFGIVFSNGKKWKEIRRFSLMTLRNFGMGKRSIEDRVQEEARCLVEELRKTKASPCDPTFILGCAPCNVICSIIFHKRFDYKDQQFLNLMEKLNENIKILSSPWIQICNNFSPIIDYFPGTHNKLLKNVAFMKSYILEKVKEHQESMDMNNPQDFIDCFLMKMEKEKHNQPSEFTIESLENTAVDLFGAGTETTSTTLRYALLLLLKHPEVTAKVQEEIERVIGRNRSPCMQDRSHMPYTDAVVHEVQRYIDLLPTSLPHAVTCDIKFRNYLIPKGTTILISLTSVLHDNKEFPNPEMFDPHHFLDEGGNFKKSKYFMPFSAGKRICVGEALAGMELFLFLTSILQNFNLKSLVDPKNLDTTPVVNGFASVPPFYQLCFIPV

Row | SMILES | inhibition
1 | CCCC(CCC(=O)OC)(C(=O)OCC)c1csc(N)n1 (stereo not given) | 30.1% (inactive)
2 | O=P(c1ccc2c(c1)OCCO2)(N1CCOCC1)N1CCOCC1 | 24.8% (inactive)
3 | Cc1nnc(SCC(=O)NCc2ccccc2)s1 | -1% (inactive)
4 | CCCCNC(=O)c1ccccc1NC(=O)c1ccccc1N(C)S(C)(=O)=O | -0.4% (inactive)
5 | O=C(Nc1ccc(Oc2ccccc2)cc1)c1ccco1 | 24.3% (inactive)
6 | COc1ccc(C(C#N)Nc2ccccc2C)cc1 (stereo not given) | 4.4% (inactive)
7 | Cc1nn2c(c1-c1ccccc1)N=C(c1ccco1)CC2c1ccccc1 (stereo not given) | 63.5% (active)
8 | CC(=O)N1C(=O)C2(Nc3ccccc3N2)c2ccccc21 | 4.4% (inactive)
9 | CCNc1nc(SCCOc2ccccc2)nc(N(C)C)n1 | -4.3% (inactive)
10 | COc1ccccc1-n1nnnc1S(=O)(=O)Cc1ccc(Cl)cc1 | 45.6% (inactive)
11 | CCN(CC)CCCNC(=O)c1cc(-c2cccc(Cl)c2)on1 | 10.4% (inactive)
12 | CC(C)(C)n1nc2c(c1NC(=O)c1ccc(S(=O)(=O)N3CCCC3)cc1)CS(=O)C2 (stereo not given) | 4.2% (inactive)
13 | CC1CCN(C(=O)CN(c2ccc(Oc3ccccc3)cc2)S(C)(=O)=O)CC1 | 50.7% (active)
14 | Cc1ccc(Cc2cncc(O)c2)cc1S(=O)(=O)O | 0.1% (inactive)
15 | O=C(CNCCO)NC12CC3CC(CC(C3)C1)C2 | -6% (inactive)
16 | CCOC(=O)c1cc2c(n(-c3ccc(C)cc3)c1=O)CCCC2=O | 12% (inactive)
17 | O=C(Nc1ccccc1C(F)(F)F)c1cc(-c2ccc(O)cc2)on1 | -234% (inactive)
18 | O=c1c(F)cn(C2CCCO2)c(=O)n1Cc1ccccc1Cl (stereo not given) | 15.2% (inactive)
19 | Cc1cccc(Cn2c(SCCO)nc3c2c(=O)n(C)c(=O)n3C)c1 | 54% (active)
20 | O=c1[nH]nc(CSCc2ccccc2Cl)[nH]1 | -20.8% (inactive)
21 | Cc1ccc2c(C(=O)CN3CCCC3)c(C)[nH]c2c1 | 49.7% (inactive)
22 | N#Cc1nc(Cc2ccccc2)oc1NCCc1ccccc1 | 39.2% (inactive)
23 | N#CC1=C(N)OC2=C(C(=O)CCC2)C1C1CC=CCC1 (stereo not given) | 37.1% (inactive)
24 | N#CC(=C1SC=CS1)c1nc(-c2ccccc2)cs1 | 52.9% (active)

Row | SMILES | inhibition
25 | Clc1ccc(Cn2ncc3c(NCc4cccnc4)ncnc32)cc1 | 49.7% (inactive)
26 | COc1cccc(NC(=O)c2ccccc2SC)c1 | -4.1% (inactive)
27 | COc1ccc(/C=C(/NC(=O)c2ccc(C)cc2)c2nc3ccccc3[nH]2)cc1OC | 69.5% (active)
28 | COC(=O)CNS(=O)(=O)c1ccc(OC)cc1 | -0.5% (inactive)
29 | Cc1ccccc1CS(=O)(=O)CC1(O)CCN(C(=O)c2cccc(C(F)(F)F)c2)CC1 | 4.9% (inactive)
30 | Cc1ccc(-c2csc(NC(=O)Cc3cccs3)n2)cc1C | 26.9% (inactive)
31 | Cc1ccnc(-n2sc3ccccc3c2=O)n1 | 30.1% (inactive)
32 | CCSc1nnc(NC(=O)c2ccc(C)cc2)s1 | 38% (inactive)
33 | CSc1nc(N(C)NC(=O)c2cccc(C)c2)c2ccccc2n1 | -0.3% (inactive)
34 | COc1cccc(C2/C(=C(/O)c3ccc(F)cc3)C(=O)C(=O)N2CCN(C)C)c1 (stereo not given) | -22.1% (inactive)
35 | O=S(=O)(Nc1ccccc1N1CCOCC1)c1ccc(Cl)s1 | 10.6% (inactive)
36 | CCOC(=O)CNC(=O)c1nn(-c2cccc(OC)c2)c(=O)c2ccccc12 | 29.6% (inactive)
37 | O=C(CSc1nnc(-c2ccco2)n1CC1CCCO1)c1ccccc1 (stereo not given) | -3.9% (inactive)
38 | O=C(CSc1nc2c(cnn2-c2ccc(F)cc2)c(=O)[nH]1)N1CCCCCC1 | 1.3% (inactive)
39 | CCc1c(C)n([O-])c2c([n+]1=O)CCCCC2 | -11.5% (inactive)
40 | CCCS(=O)(=O)N1CCCC(C(=O)NCCN2CCCCC2C)C1 (stereo not given) | -5.4% (inactive)
41 | COC(=O)Nc1ncc(CN2C(=O)c3ccccc3C2=O)s1 | -12% (inactive)
42 | C=CCNC(=O)CCCC(=O)NCC=C | 8.2% (inactive)
43 | CCCN1C(=O)C(NC(C)=O)c2cc(OC)ccc21 (stereo not given) | -5.4% (inactive)
44 | CCOC(=O)c1c(C)oc2ccc(OCC(=O)N(CC)CC)cc12 | -13.4% (inactive)
45 | CSc1nnc2c(n1)OC(c1ccsc1)N(C(C)=O)c1ccccc1-2 (stereo not given) | 10% (inactive)
46 | O=C(CCCN1C(=O)c2cccc3cccc(c23)C1=O)N1CCN(Cc2ccc3c(c2)OCO3)CC1 | -138% (inactive)
47 | Cc1ccccc1N/N=C/c1ccc(N2CCOCC2)cc1 | -0.6% (inactive)
48 | CC1CN(C(=O)c2ccc3c(c2)OCO3)OC(c2ccccc2)O1 (stereo not given) | 35% (inactive)

Row | SMILES | inhibition
49 | O=S(=O)(c1cccs1)N1CCc2ccccc2C1 | -206% (inactive)
50 | CC(=O)N1CCN(c2ccc(NCc3ccc(C(C)C)cc3)cc2)CC1 | 37% (inactive)
51 | O=C(Nc1cccc(Cl)c1)Nc1nnc(-c2ccccc2)o1 | 8.9% (inactive)
52 | Nc1cc(OC(=O)c2ccccc2Br)nn1S(=O)(=O)c1ccccc1 | 61.5% (active)
53 | CCN(CC)CC(=O)Nc1nn(-c2ccccc2)nc1C(N)=O | -20.1% (inactive)
54 | COC(=O)c1ccc(Oc2nc(NC(C)C)nc(SC)n2)cc1 | 37.2% (inactive)
55 | Cc1cc(C)n(-c2cc(Oc3ccccc3)ncn2)n1 | 21.8% (inactive)
56 | COc1ccccc1C1/C(=C(/O)c2ccc(OC(C)C)cc2)C(=O)C(=O)N1c1cc(C)on1 (stereo not given) | -0.1% (inactive)
57 | CC1(C)SC2c3ccccc3C(=O)N2[C@@H]1C(=O)NCc1ccco1 (stereo not given in full) | 57.9% (active)
58 | COc1ccc(-c2noc(-c3cccc(OC)c3OC)n2)cc1OC | -101% (inactive)
59 | O=C(NCc1ccccn1)c1cc2ccccc2oc1=O | -26% (inactive)
60 | CCS(=O)(=O)N1CCCC(C(=O)NCc2ccc(C)cc2)C1 (stereo not given) | 6.9% (inactive)
61 | O=C(NCCc1ccc2c(c1)OCCO2)c1cc2ccccc2o1 | 35.2% (inactive)
62 | CCCCSc1nnc(-c2ccc(C)cc2)o1 | 31.3% (inactive)
63 | COc1ccc(C)cc1NC(=O)CCC(=O)Nc1nnc(C(F)(F)F)s1 | 50.2% (active)
64 | CC(C)NC(=O)CSc1nnc(COc2ccccc2Cl)o1 | -39.2% (inactive)
65 | Cn1cccc1C(=O)NC(=O)COC(=O)Cc1coc2ccc3ccccc3c12 | -91.7% (inactive)
66 | CCC(=O)Nc1ccccc1C(=O)N1CCN(Cc2ccccc2)CC1 | 15.3% (inactive)
67 | CC(C)=C1SC(N2CCN(c3cccc(C)c3)CC2)=NC1=O | -36.8% (inactive)
68 | COc1ccccc1NC(=O)CSc1nc2sc(C)c(C)c2c(=O)n1Cc1ccco1 | 93.8% (active)
69 | CCOC(=O)c1sc(NC(=O)c2cc(S(=O)(=O)N3CCOCC3)ccc2C)nc1C | 71% (active)
70 | O=C(NCCCCCCCCCNC(=O)C(F)(F)F)C(F)(F)F | 11.2% (inactive)
71 | Cc1ccc(-n2c(SCC(=O)NCc3ccc4c(c3)OCO4)nnc2-c2cccnc2)c(C)c1 | 62.7% (active)
72 | CCC(=O)c1ccc(OCC(O)CN2CC(C)OC(C)C2)cc1 (stereo not given) | 18.3% (inactive)

Row | SMILES | inhibition
73 | CCOC(=O)c1sc2nc(SC)nc(-c3ccccc3)c2c1N | 13.3% (inactive)
74 | Cc1ccc(-n2nc3c(c2NC(=O)CCC2CCCCC2)CS(=O)C3)cc1 (stereo not given) | 12% (inactive)
75 | OC(COc1ccccc1)Cn1cc(Br)cn1 (stereo not given) | 18.3% (inactive)
76 | CC(C)(C)c1nc(NCC2CCCO2)c2nnn(Cc3ccccc3)c2n1 (stereo not given) | 32.7% (inactive)
77 | O=C(O)c1cccnc1NC1CCCC1 | 4.1% (inactive)
78 | CCCOc1cccc(C(=O)Nc2nnn(CCC)n2)c1 | 38.6% (inactive)
79 | COc1ccc(NC(=O)c2c(SC)nsc2SC)cc1 | 12.2% (inactive)
80 | CC1(C)CC(=O)C(C2=NC(C)(C)Cc3ccccc32)=C(O)C1 | 5.8% (inactive)
81 | CN1CCc2c(sc3c2c(NCc2ccco2)nc2nnnn23)C1 | 45.7% (inactive)
82 | COc1ccc(S(=O)(=O)NCc2ccc(C(=O)N(C)Cc3ccco3)cc2)cc1 | 63.2% (active)
83 | COc1ccc2[nH]cc(/C=C(/C#N)S(=O)(=O)c3ccccc3)c2c1 | 95.4% (active)
84 | CC(=O)c1sc(NC(=O)c2cccc3ccccc23)nc1C | -22.6% (inactive)
85 | Oc1ccc(-c2csc(Nc3cccnc3)n2)cc1 | 37.6% (inactive)
86 | Cc1c(C#N)c(NC(=O)c2ccccc2)n(Cc2ccccc2)c1C | 60.7% (active)
87 | Cc1ccc(N2C(=O)c3ccccc3C2(O)c2ncc[nH]2)cc1 (stereo not given) | -0.7% (inactive)
88 | O=C(c1ccc(CN2CCOCC2)cc1)N1CCN(c2ccccc2F)CC1 | 51.8% (active)
89 | Cc1ccc(C(=O)CSc2nnc(Cn3nnc4ccccc43)n2C)cc1 | 20.6% (inactive)
90 | O=C(NCC1CCC(C(=O)O)CC1)OCc1ccccc1 (stereo not given) | -10.5% (inactive)
91 | CC1(C)C/C(=C(/C#N)C(N)=O)CCO1 | -18.3% (inactive)
92 | Cc1nc2ccc(C(=O)N3CCSCC3)cc2s1 | 0.6% (inactive)
93 | N#Cc1cccc(NC(=O)CCC2CCCC2)c1 | 56.8% (active)
94 | CCCC(=O)N(CCc1ccccc1)Cc1nc2ccccc2c(=O)[nH]1 | 38.3% (inactive)
95 | CCOc1ccc(NC(=O)CN(C)CC(=O)Nc2cccc(Cl)c2C)cc1OCC | 56.1% (active)
